Sampled rows, rich in hits. Any-hit rate of the full collection: about 2.4%.
D2 ag-1 – human D2 receptor agonism in beta-arrestin assay; activation, % (concentration not given with the values); P14416; DiscoveRx PathHunter D2 beta-arrestin, luminescence, 90 min; 100% = 57 uM dopamine signal; 0.084% of 360,000 active; in the data active = activation above about 40%; inconclusive = between about 15% and that limit
Target sequence (P14416 whole entry, looked up): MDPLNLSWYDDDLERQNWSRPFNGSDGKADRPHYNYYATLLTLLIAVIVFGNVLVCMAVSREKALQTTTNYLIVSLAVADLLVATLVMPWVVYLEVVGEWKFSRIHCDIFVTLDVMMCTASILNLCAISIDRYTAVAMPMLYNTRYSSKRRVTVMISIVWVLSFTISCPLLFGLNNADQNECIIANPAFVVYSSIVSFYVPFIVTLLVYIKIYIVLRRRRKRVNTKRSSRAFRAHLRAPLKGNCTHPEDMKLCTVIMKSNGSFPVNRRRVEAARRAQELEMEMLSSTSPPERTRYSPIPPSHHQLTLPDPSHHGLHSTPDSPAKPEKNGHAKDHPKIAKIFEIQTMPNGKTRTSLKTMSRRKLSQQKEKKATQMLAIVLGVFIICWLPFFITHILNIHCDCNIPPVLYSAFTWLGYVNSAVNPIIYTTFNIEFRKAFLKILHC
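DiscoveRx PathHunter D2 beta-arrestin cells (2,100/well) attached overnight, then compound-stimulated 90 min at 37 C in HBSS/10 mM HEPES/0.1% Tween-20 buffer; beta-galactosidase complementation read by luminescence after 1 h at ambient temperature. Dopamine 57 uM final (EC100) as control.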
D2 PAM-1 – positive allosteric modulators of human D2 dopamine receptor. HEK293 T-REx D2, calcium flux, EC20 dopamine potentiation. 0.34% of 340,000 active. P14416. AID 485347. potentiation, % at 10 µM;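 active = potentiation over 3 SD above the plate norm, cut at about 30% in these data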; also: 0% is about no effect
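Tetracycline-induced Hek293 Trex D2 cells, force-coupled to calcium, loaded with no-wash calcium dye. Compound added with 180 s kinetic read for agonism, then EC20 dopamine and a further 180 s read for potentiation.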
D2 ag-2 – agonists of human D2 dopamine receptor; HEK293 T-REx D2 cells, calcium flux agonist mode; activation, % at 2 µM; 0.53% of 340,000 active; AID 485358;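 active = activation over 3 SD above normal in the single-dose calcium agonist read, cut at about 30% in these data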; also: 0% is about no effect
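Agonism scored from kinetic calcium signal (1 read/sec, 180 s) following compound pin transfer, after a 10 s baseline. Cells: HEK293 Trex line expressing inducible D2 receptor coupled to calcium, dye-loaded after overnight culture at 30 C.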
D2 PAM-2 – potentiates the human D2 dopamine receptor allosterically. DiscoveRx D2 beta-arrestin cells, luminescence, 90 min; 100% = 57 uM dopamine signal. P14416. 0.23% of 360,000 active. potentiation, % (no concentration beside the values); in the data active = potentiation above about 50%; inconclusive = mostly about 30% to 49%
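D2 cells co-treated with compound plus 50 nM dopamine (EC20) for 90 min at 37 deg C to detect potentiation. Beta-arrestin recruitment was read as enzyme-fragment luminescence after 1 h at ambient temperature. Full response was set by 57 uM dopamine.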
D2 antag – antagonists of human D2 dopamine receptor; inhibition, % at 10 µM; HEK293 TREx D2 cells, calcium flux, dopamine EC80; P14416; 2% of 340,000 active; AID 485344; in the data active = inhibition above about 30%; inactive = below that, where a call was filed; also: 0% is about no effect
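Calcium mobilization kinetics were recorded at 1 s intervals in tetracycline-induced HEK293 T-REx D2 cells, first for 180 s after compound addition and then 180 s after EC80 dopamine.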
An asterisk follows results filed as active; ? = inconclusive; · = no result given.

SMILES	D2 ag-1	D2 PAM-1	D2 ag-2	D2 PAM-2	D2 antag
Cc1ccc(NC(=S)c2nc3ccccc3s2)cc1	-4	87*	0	-8	-1
COc1cc(-c2onc3ccc(Br)cc23)cc(OC)c1OC	?	-1	0	59*	-8
C[C@@H]1C(c2cccc(Cl)c2)=NN(c2ccc(Br)cc2)[C@H]1C(=O)N1CCOC1=O	1	·	·	·	·
O=C(Nc1c(-c2ccc(Cl)cc2)[nH][nH]c1=O)c1ccccn1	-12	·	·	-25	·
CCCNc1nc2c(c(=O)[nH]c(=O)n2C)n1CCC(C)C	-4	16	-1	3	-2
COc1ccc(CN2CCCC(C(=O)c3ccc(SC)cc3)C2)cc1Cn1cccn1 (configuration not stated)	-3	-18	1	-3	33*
COC(=O)c1ccc(CN2CCC(CO)(CCOc3ccccc3)CC2)cc1	-7	-25	·	-5	·
COc1ccc(NC(=O)Nc2c[nH]c(=O)[nH]c2=O)c(OC)c1	·	·	1	·	·
CCCCNC(=O)CCCn1c(=O)c2ccccc2n(Cc2ccc(Cl)cc2)c1=O	·	1	-1	·	·
CC1(C(=O)Nc2cccc3ccccc23)CCN1C(=O)Cc1ccc(Cl)cc1Cl (configuration not stated)	5	·	·	-8	·
O=C(c1ccc2c(Cl)c3c(nc2c1)CCCC3)N1CCN(c2ccccc2F)CC1	·	12	-1	·	·
CC(Oc1ccc2ccc(=O)oc2c1)C(=O)NC(Cc1c[nH]c2ccc(O)cc12)C(=O)O (configuration not stated)	9	-24	-1	7	44*
CN1C(C(=O)NCCc2cccs2)CC2Cn3c(nc4cc(Cl)c(Cl)cc43)C21 (configuration not stated)	3	0	1	-17	48*
Cn1nc(C(=O)NNC(=O)COc2ccccc2)c2ccccc2c1=O	-1	-13	0	-16	8
CSCC(C)N1CCC(CCC(=O)NC2CC2)CC1 (configuration not stated)	-4	101*	0	-4	-23
O=S(=O)(NCCN1CCCC1)c1cccc2cccnc12	-2	0	1	-6	-10
S=C(NCCc1ccccc1)N1CCc2ccccc2C1	-2	-11	-1	-13	41*
O=C(Nc1ccc(Cl)c(C(=O)N2CCOCC2)c1)c1ccccc1	-8	52*	0	-3	18
C/C(=N\NC(N)=O)c1cc(Cl)cc(Cl)c1O	6	-26	1	-7	54*
O=C(NCC1CCCO1)c1cc2c([nH]c3ccccc32)c(-c2cccc(Br)c2)n1 (configuration not stated)	6	-19	-1	-64	34*
Oc1sc(C=Nc2ccccc2)c2ccccc12	6	-2	36*	24	-11
COc1ccccc1NS(=O)(=O)c1ccc(C)c(C(=O)NC2CCN(Cc3ccccc3)CC2)c1	-4	-19	0	-41	77*
COC(=O)c1c(NC(=O)c2ccco2)sc(C(=O)N(C)C)c1C	-3	77*	1	-12	-21
CCC(C(=O)Nc1cccnc1Cl)c1ccccc1 (configuration not stated)	-1	2	0	-1	12
Cc1ccc(-c2nnc(-c3ccc4c(c3)OCO4)o2)cc1	-3	17	5	-10	-12
SMILES	D2 ag-1	D2 PAM-1	D2 ag-2	D2 PAM-2	D2 antag
CCc1nn(C(CC)C(=O)NCCCN2CC(C)CC(C)C2)c(=O)c2cc3oc(C)cc3n12 (configuration not stated)	-4	-33	0	-35	64*
N=c1c2c(-c3ccccc3)c(-c3ccccc3)n(Cc3ccco3)c2ncn1Cc1ccccc1	-3	1	3	3	14
CCOc1ccc(NC(=O)C23CC4CC(C2)CC(c2ccccc2)(C4)C3)cc1	-3	-7	0	8	31*
CCOc1ccc(CC(=O)OCN2C(=O)c3ccccc3C2=O)cc1	0	30*	-1	-12	2
O=C(Cn1cc([N+](=O)[O-])cn1)N1CCc2ccccc21	-2	-5	1	-7	-6
COc1ccc(F)cc1C(=O)C1CCCN(Cc2c[nH]c3ccccc23)C1 (configuration not stated)	-3	-20	0	-2	67*
COc1cccc(-c2nc(NCC3CCCO3)c3ccccc3n2)c1O (configuration not stated)	-2	15	1	10	4
Cc1ccc(S(=O)(=O)NC(C)C(=O)NC(C)c2cccs2)cc1 (configuration not stated)	-3	32*	0	-3	-1
CN1CCC(=O)N([C@H](CSc2ccccc2)c2ccccc2)CC1	-3	-18	-1	-18	6
COc1ccc(-c2oc3ncnc(NCCCN(C)C)c3c2-c2ccc(OC)cc2)cc1	-3	-22	-2	-15	54*
Cc1c(NC(=O)c2cc(=O)c3cc(Cl)ccc3o2)c(=O)n(-c2ccccc2)n1C	·	-10	0	·	·
COC(=O)c1cc(S(=O)(=O)n2nc(C)c(Br)c2C)c(Cl)cc1Cl	-2	4	-1	54*	-10
Cn1c(=O)c2c(nc(OCc3cccnc3)n2Cc2c(F)cccc2Cl)n(C)c1=O	-2	·	0	-9	43*
CC1CCN(CCCCOc2ccc(C(=O)c3ccccc3)cc2)CC1	-3	-20	·	-15	·
CCc1ccc(-c2cc(C)no2)cc1S(=O)(=O)NCCc1ccccc1	4	-1	1	-5	30*
CCOc1ccc(NC(=O)c2sccc2-n2cccc2)cc1	-5	65*	-1	-9	5
COc1ccc(S(=O)(=O)N(CC(=O)N(C)Cc2ccccc2)c2ccc(Cl)cc2)cc1	·	2	1	·	·
Cc1ccccc1OCCOCCN1CCCCCC1	0	-27	·	-20	·
O=C(CSc1ccc(-c2ccccc2)nn1)Nc1ccc2c(c1)OCCO2	-1	0	1	-5	32*
CCC1ON(c2ccccc2)C2c3nc4ccccc4n3CC12 (configuration not stated)	0	15	0	-8	36*
CCc1cc(C(=O)N2CCN(S(=O)(=O)c3ccc(Cl)cc3)CC2)sc1C	-2	-19	0	-8	39*
COc1ccccc1N1CCN(CCCCCCOc2ccc(F)cc2)CC1	-1	-48	6	-30	81*
COc1ccc(NC(=O)NCCN2CCN(c3cc(OC)ccc3OC)CC2)cc1	-3	-8	0	-3	-8
O=C(NCc1ccco1)c1ccc2c(c1)C(=O)c1ccccc1-2	3	14	-2	-7	30*
COc1ccc(C(=O)Nc2ccc(-c3nc4ncccc4o3)cc2C)cc1Br	·	-5	·	·	·
Cc1ccc(C)c(NC(=O)N2CCN3CCCCC3C2)c1 (configuration not stated)	·	-9	0	·	·
